Screening data from PubChem BioAssay.
NSD2 inh – NSD2 (human) methyltransferase inhibition | O96028 | NSD2-SET H3K36me1 DELFIA fluorescence, biochemical | inhibition, % at 12.5 µM | 0.07% of 44,000 active; in the data active = inhibition above about 54%, passing the limit was not always enough;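 also: inhibitors reduce the monomethyl H3K36 fluorescence signal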
Starred values were filed as active, the others as inactive. This is one part of a sample in which hits are shown more often than they occur.

SMILES	NSD2 inh
COc1cc(O[C@@H]2O[C@H](CO)[C@@H](O)[C@H](O)[C@H]2O)cc(OC)c1OC	-1
CC1=CC(=O)CC2C1(C)CCC(C)C2(C)CCC(C)CC(=O)O (stereo unspecified)	8
CC(CC[C@]1(C)C2CCC=C(CO)[C@]2(C)CC[C@H]1C)CC(=O)O (stereo partly specified)	-1
O=C1CC(c2ccc(O)cc2)Oc2cc(O[C@@H]3O[C@H](CO)[C@@H](O)[C@H](O)[C@H]3O)cc(O)c21 (stereo partly specified)	-2
COc1ccccc1/C=C/C(=O)N1CCCC(c2ccccc2)C1 (stereo unspecified)	5
O=C(CCCCC(=O)N/N=C/c1ccncc1Br)NO	4
CCCCc1c(-c2ccc(O)cc2)[nH]c2nccnc12	-5
CO[C@H]1C[C@H](O[C@H]2[C@H](C)[C@@H](O[C@@H]3O[C@H](C)C[C@H](N(C)C)[C@@H]3OC(C)=O)[C@@H](C)C[C@]3(CO3)C(=O)[C@H](C)[C@@H](OC(C)=O)[C@@H](C)[C@@H](C)OC(=O)[C@@H]2C)O[C@@H](C)[C@@H]1OC(C)=O	2
COC(=O)CCCCCCC(=O)N/N=C/c1sccc1C	2
Cc1nn(Cc2c(Cl)cccc2Cl)c(C)c1NC(=O)c1noc2c1CC(C(C)(C)C)CC2 (stereo unspecified)	-6
COC(=O)CCCCCCC(=O)N/N=C/c1ccc(OCCCN(C)C)cc1	2
O=C(CCCCCC(=O)Nc1ccccc1O)N/N=C/c1ccc[nH]1	3
COc1cc(C[C@@H]2CO[C@@H](c3ccc(O)c(OC)c3)[C@@H]2CO)ccc1O	68*
C[C@@H]1O[C@@H](O[C@@H]2[C@@H](O)[C@H](O[C@@H]3[C@@H](O)[C@@H](O)[C@H](O[C@H]4[C@H](OC(=O)[C@]56CCC(C)(C)C[C@H]5C5=CCC7[C@@]8(C)C[C@H](O)[C@H](O[C@@H]9O[C@H](C(=O)O)[C@@H](O)[C@H](O)[C@H]9O)[C@@](C)(CO)C8[C@H](O)C[C@@]7(C)[C@]5(C)C[C@H]6O)O[C@@H](CO)[C@@H]4O)O[C@H]3C)OC[C@H]2O)[C@H](O)[C@H](O)[C@H]1O (stereo partly specified)	74*
O=C(CSc1nnc(NC(=O)c2ccc(Cl)c(Cl)c2)s1)Nc1ccc(F)c(F)c1F	3
O=C1O[C@H](c2ccccc2)[C@H](c2ccccc2)N2[C@H]1[C@@H](C(=O)NC[C@H](O)c1ccccc1)[C@]1(C(=O)Nc3ccc(C#CCCO)cc31)[C@H]2c1ccccc1OCCO	7
CCC(C)(C)C(=O)N1CCC(C(=O)OC)CC1	15
O=C(O)CCCCCCC(=O)N/N=C/CCC1CCCCC1	2
CCCCCCC(=O)OC1OC(CO)C(O)C2OCC(C(=O)O)COC12 (stereo unspecified)	1
O=C(CCCCCC(=O)N/N=C/c1cccc(Br)c1)NO	6
O=c1c(O[C@@H]2O[C@H](CO)[C@@H](O)[C@H](O)[C@H]2O)c(-c2ccc(O)c(O)c2)oc2cc(O)cc(O)c12	27
O=C(N/N=C/c1ccc(B(O)O)cc1)c1ccccn1	8
COc1cc([C@H]2OC[C@H]3[C@@H]2CO[C@@H]3c2ccc(O)c(OC)c2)ccc1O	11
O=C(NC=Nc1cccnc1)c1cccc(COCC(F)(F)F)c1	-1
O=C(CCCCC(=O)N/N=C/c1ccc2ccccc2c1)NO	-1
SMILES	NSD2 inh
CC1(C)[C@H]2CC=C(/C=N\NC(=O)CCCCC(=O)NO)[C@@H]1C2	-4
CC1(C)CC[C@]2(C(=O)O[C@@H]3O[C@H](CO)[C@@H](O)[C@H](O)[C@H]3O)CC[C@]3(C)C(=CCC4[C@@]5(C)C[C@@H](O)[C@H](O)C(C)(C)C5CC[C@]43C)C2[C@@H]1O (stereo partly specified)	26
COC(=O)C1=COC(O[C@@H]2O[C@H](CO)[C@@H](O)[C@H](O)[C@H]2O)[C@H]2[C@@H]1[C@H](OC(=O)CCc1ccc(O)cc1)C[C@]2(C)O (stereo partly specified)	4
CC(=O)c1c(O)cc(O[C@@H]2O[C@H](CO)[C@@H](O)[C@H](O)[C@H]2O)cc1O	35
CC1OC(O[C@H]2[C@@H](O)C[C@@]3(C)C([C@H](O)C[C@]4(C)C3CC=C3[C@@H]5CC(C)(C)CC[C@]5(C(=O)OC5OC(C)C(OC6OCC(OC7OCC(O)C(OC8OCC(O)C(O)C8O)C7O)C(O)C6O)C(O)C5O)CC[C@]34C)[C@]2(C)CO)C(O)C(OC2OC(CO)C(O)C(O)C2O)C1O (stereo partly specified)	-4
CC(C)=CCc1c(O[C@@H]2O[C@H](CO)[C@@H](O)[C@H](O)[C@H]2O)cc(O)c2c1O[C@H](c1ccc(O)cc1)CC2=O	70*
O=C(NO)c1ccc(C(=O)N/N=C/c2ccc(F)cc2)cc1	4
COc1cc(O)cc(OC)c1/C=N/NC(=O)CCCCC(=O)NO	-2
COc1cc(O)c(OC)c2c1C(=O)CC(c1ccccc1)O2 (stereo unspecified)	26
O=C(O)CCCC[C@@H]1SC[C@@H]2NC(=O)N[C@@H]21	105*
COC(=O)C1=CO[C@@H](O[C@@H]2O[C@H](CO)[C@@H](O)[C@H](O)[C@H]2O)[C@H]2[C@@H]1[C@H](OC(C)=O)C[C@]2(C)O	2
O=C(NO)c1ccc(C(=O)N/N=C/c2cccc(Oc3ccccc3)c2)cc1	1
CSC(=NCc1sccc1COc1ccc(Cl)cc1)NC#N	-1
CC1=CC(=O)OC1(O)CCC(C)CC(=O)O (stereo unspecified)	75*
COc1ccc(NC(=O)C(C)Oc2ccccc2)cc1NC(=O)c1ccco1 (stereo unspecified)	4
COc1c(OC2OC(CO)C(O)C(O)C2O)cc(O)c2c1OC(c1ccccc1)CC2=O (stereo unspecified)	36
NC(=O)Cc1ccc(O)c(Cl)c1	1
CN(C)CCOC(=O)COc1ccc(Cl)cc1	4
CC(=O)Nc1sc2c(c1C(=O)O)CCc1ccccc1-2	-6
O=C1c2ccccc2C(Nc2ccc(S(=O)(=O)N3CCOCC3)cc2)N1Cc1ccccc1Cl (stereo unspecified)	-8
O=C(O)CNc1ncnc2oc(-c3ccccc3)c(-c3ccccc3)c12	0
NNC(=O)c1cc(COc2c(Cl)cccc2Cl)on1	-4
C[C@@H]1O[C@@H](O[C@@H]2[C@@H](O)[C@H](OC(=O)[C@]34CCC(C)(C)CC3C3=CCC5[C@@]6(C)CC[C@H](OC7OC(CO)C(OC8OCC(O)C(O)C8O)C(O)C7O)C(C)(C)C6CC[C@@]5(C)[C@]3(C)CC4O)O[C@H]2CO)[C@H](O)[C@H](O)[C@H]1O[C@H]1OC[C@](O)(CO)[C@H]1O (stereo partly specified)	-3
CC/C(=C(/c1ccccc1)c1ccc(OCCN(C)C)cc1)c1ccccc1	58*
CCCCCCC/C=C/C(=O)CCc1ccc(O)c(OC)c1	-2
COc1cc(O)cc(OC)c1/C=N/NC(=O)CCCCCCC(=O)Nc1ccccc1O	4
CCCCCC[C@H](O)[C@@H]1C[C@@H](O)C2=C(O1)[C@@H](O)CCC2=O	9
O=C(NO)c1ccc(C(=O)N/N=C/c2ccc3ccccc3c2)cc1	62*
C#CCOc1ccc(/C=N/NC(=O)c2cccc(C(=O)NO)c2)cc1	-3
COC(=O)C1=CO[C@@H](O[C@@H]2O[C@H](CO)[C@@H](O)[C@H](O)[C@H]2O)[C@H]2[C@@H]1C=CC21C=C([C@H](C)OC(=O)/C=C/c2ccc(O)cc2)C(=O)O1 (stereo partly specified)	76*
